Compound activity (PubChem)
An excerpt weighted towards active compounds, which were near 1.1% of everything screened.
GalR3 antagonist: blocks the human galanin receptor 3 | O60755 | HEK293 GalR3-CNG cAMP membrane potential fluorescence; galR3 body fused to GalR1 C-terminus | inhibition, % at 3 µM | 360,000 compounds, 0.44% hits;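 active = inhibition above the screen-wide average plus 3 SD, cut at about 13% in these data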;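 also: forskolin and galanin both at EC90 stimulate the cells; cAMP rise reported by CNG channel membrane potential dye signal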
COUP-TFII inh: inhibitors of human COUP-TFII (NR2F2); HEK293T NGFI-A luciferase reporter, luminescence; 370,000 compounds, 0.7% hits; P24468; AID 686940; inhibition, % at 8.6 µM;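 active = inhibition above a per-plate cutoff, mean inhibition of test wells between control levels plus 3 SD, cut at about 38% in these data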;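 also: cells cotransfected with COUP-TFII expression vector driving the NGFI-A reporter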
NCOA2 inhibitor: human SRC2 (NCOA2) inhibition; AID 651957; inhibition, % at 9 µM; 370,000 compounds, 0.17% hits; Q15596; HEK293 GAL4-SRC2 luciferase reporter, luminescence;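 active = inhibition above the mean inhibition of all tested compounds plus 3 SD, set per campaign, cut at about 52% in these data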
SRC1 inh: inhibits human SRC1 coactivator. Q15788. HEK293 GAL4-SRC1 luciferase reporter, luminescence. inhibition, % at 3.6 µM. 360,000 compounds, 0.12% hits. AID 588354;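 active = inhibition above the campaign mean plus 3 SD, with each screening campaign given its own cutoff, cut at about 60% in these data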
SRC3 inh: inhibits human SRC3 coactivator; Q9Y6Q9; HEK293 GAL4-SRC3 luciferase reporter, luminescence; inhibition, % at 3.6 µM; 360,000 compounds, 0.17% hits;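 active = inhibition above a per-campaign cutoff, the mean of all compounds plus 3 SD, cut at about 60% in these data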;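 also: higher means less SRC3-driven luciferase light from the GAL4 reporter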
NR5A2 inv ag: inverse agonists of human LRH-1 (NR5A2) | O00482 | HEK293T StAR-luciferase reporter, LRH-1 transfected, 24 h | inhibition, % at 3.6 µM | 360,000 compounds, 0.13% hits | AID 602396;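 active = inhibition above the mean inhibition of all tested compounds plus 3 SD, cut at about 73% in these data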
GalR3 antag conf: confirmation of human galanin receptor 3 antagonists; shares compounds with GalR3 antagonist; HEK293 GalR3 CNG cAMP biosensor, membrane potential fluorescence; galR3 fused to GalR1 carboxy tail; challenged with forskolin and galanin at EC90; inhibition, % at 3 µM; 1,600 compounds, 59% hits; AID 652245;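 active = inhibition above the primary screen's cutoff, the mean inhibition of all screened compounds plus 3 SD, cut at about 13% in these data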
CNG parental: counter-screen for GalR3 antagonists: nonspecific agonists in parental HEK-CNG cells; shares compounds with GalR3 antagonist; HEK293-CNG parental cells, cAMP membrane potential fluorescence; normalised: DMSO wells 0%, forskolin wells 100%; activation, % at 3 µM; 1,600 compounds, 10% hits; AID 652268; in the data active = activation above about 1.3%
VP16 Luc counter: VP16 inhibition counter-screen for COUP-TFII; shares compounds with COUP-TFII inh; AID 687007; 2,500 compounds, 25% hits; inhibition, % at 8.5 µM; HEK293 Gal4-VP16 luciferase reporter, luminescence; in the data active = inhibition above about 13%
COUP-TFII conf: confirmation of human COUP-TFII (NR2F2) inhibitors; HEK293 NGFI-A luciferase reporter, luminescence; 2,500 compounds, 45% hits; inhibition, % at 8.5 µM; shares compounds with COUP-TFII inh;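 active = mean inhibition over three repeats above a set limit taken from the earlier primary screen, cut at about 38% in these data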
A number is an active result; . = inactive; / = no result given.

SMILES | GalR3 antagonist | COUP-TFII inh | NCOA2 inhibitor | SRC1 inh | SRC3 inh | NR5A2 inv ag | GalR3 antag conf | CNG parental | VP16 Luc counter | COUP-TFII conf
CC(=O)c1cc(-c2ccc(Cl)c(C(F)(F)F)c2)c(=O)n2c1CCC2 | / | . | . | / | / | / | / | / | / | /
CCOc1cc(/C=N/NC(=O)c2ccc(=O)n(C)c2)ccc1O | . | . | . | . | . | . | / | / | / | /
CCOc1cc(CNc2ccc3c(c2)OCCO3)cc(Br)c1OC | / | 51.4 | . | . | . | . | . | . | . | 38.1
Clc1ccc(CNC2CCN(Cc3ccccc3)CC2)cc1 | . | . | . | . | . | . | / | / | / | /
Cc1ccc(NC(=O)COc2ccc(N(C)C(=O)C(C)(C)C)cc2)cc1S(=O)(=O)N1CCCCC1 | 93.2 | 74.3 | . | . | . | . | 105.3 | . | . | 53.9
CC(C)(C)OC(=O)NCCCCCc1cn([C@@H](CO)C(=O)NCCCCCCCCCCC(=O)N2CCN(C(=O)OC(C)(C)C)CC2)nn1 | 88 | 69 | 54 | . | 72 | . | 102 | . | . | 79
FC(F)(F)c1nc(-c2ccncc2)ncc1-c1nnnn1-c1ccccc1 | . | . | . | . | . | . | / | / | / | /
CN(C)c1ccc(C=c2c3ccccc3n3c2c2c([n+]3C)CCCC2)cc1 | 81 | 88 | . | 69 | 79 | 94 | 89 | . | 28 | 82
Cc1ccc2sc(NC(=O)CSc3nc(C)cc(C)c3C#N)nc2c1 | . | . | . | . | . | . | / | / | / | /
COc1ccccc1CNc1ncc(-c2ccc(F)cc2)n1C | . | . | . | . | . | . | / | / | / | /
N#CC(C#N)=C(Nc1ccc(F)cc1)SCc1cccc(Br)c1 | 92.1 | 52.2 | . | . | . | . | 99.6 | . | . | 38.3
c1ccc2c(c1)nc(NCCN1CCOCC1)c1nncn12 | / | . | . | . | . | . | . | . | / | /
CC1(C)CC2CC(C)(CN2S(=O)(=O)c2ccc(C(=O)Nc3ccc(S(=O)(=O)N4CCOCC4)cc3)cc2)C1 (configuration not stated) | 87 | 53 | . | . | . | . | 118 | . | . | 64
CC(C)CC[n+]1ccccc1/C=C/c1ccc(N(C)C)cc1 | 30.6 | 85.8 | . | . | 76.0 | 90.9 | 47.3 | 15.8 | 25.9 | 85.5
O=C(CN1C(=O)C2(OCCCO2)c2ccccc21)NCc1ccccc1Cl | / | . | . | / | / | / | / | / | / | /
CCOc1ccc(S(=O)(=O)NCc2ccncc2)cc1 | 90.9 | 70.2 | . | . | . | . | 107.8 | . | . | 62.8
Cc1ccc(SCc2[nH]nc3c2C(c2cccnc2)C(C#N)=C(N)O3)cc1 (configuration not stated) | . | . | . | . | . | . | / | / | / | /
CCOc1cc(S(=O)(=O)NCc2ccncc2)ccc1Cl | 102.2 | 74.5 | . | . | . | . | 126.0 | . | . | 63.0
COc1ccccc1NS(=O)(=O)c1ccc(C)c(C(=O)NC2CCN(Cc3ccccc3)CC2)c1 | 33 | 47 | . | . | . | . | 81 | . | . | .
CC(C)(C)c1ccc(/C=C(\c2nc3ccccc3[nH]2)S(=O)(=O)c2ccccc2)cc1 | / | / | / | . | . | . | / | / | / | /
CCOC(=O)C1=NOC(C(=O)NC2CCCC2)(C(=O)C2CC2)C1 (configuration not stated) | / | . | . | / | / | / | / | / | / | /
Cc1ccc(NC(=O)C2CCCN2S(=O)(=O)c2cccnc2)cc1C (configuration not stated) | / | . | . | / | / | / | / | / | / | /
Cc1cc(S(=O)(=O)c2ccc(Cl)cc2)nc(S(=O)(=O)c2ccc(Cl)cc2)c1C#N | 16.5 | 44.7 | . | . | . | . | . | . | 55.8 | 62.1
